Assay in all cases: NCI-60 one-dose screen, 48 h (100 = growth as untreated, 0 = no growth, -100 = all killed)
What all share (details): 10 µM unless noted

For assay [1], the system named is T-47D breast.
For assay [2], the system named is BT-549 breast.
Assay [3] has as its system MDA-MB-435 melanoma.
Assay [4] deals with SW-620 colon.
Assay [5] deals with MCF7 breast.
Assay [6] has as its system HCT-116 colon.
The test system of assay [7] is HCC-2998 colon.
Assay [8] concerns KM12 colon.

The structures appear in SMILES notation. The panel holds about 83,000 compounds, 20% with a hit somewhere; the sample as a whole holds those more often.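 A percent growth of 40 corresponds to 60% growth inhibition; 0 means no net growth; -100 means all cells died. Active threshold: below 10.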 Unmarked numbers belong to inactive results. Active and inactive are the calls of the source.

Take `COc1cc2c(=O)n(CCCn3ccnc3)c3c4cc5c(cc4ccc3c2cc1OC)OCO5`: the growth in assay [1] is -10.9% (active); in assay [2], 28.4%; in assay [3], -25.3% (active); in assay [4] it was 11%; in assay [5], 4.23% (active); in assay [6] it was -62.1% (active). The growth in assay [7] is 33.3%; in assay [8] it was 8.03% (active).
Turning to `O=C(NCCN1CCC(O)CC1)c1cc2c(o1)C(=O)c1ccccc1C2=O`, the growth in assay [1] was -44.6% (active); in assay [2], -94.4% (active); in assay [3], -91.8% (active); in assay [4] it was -78.3% (active); in assay [5], -69.7% (active); in assay [6], -81.5% (active). For the same compound, the growth in assay [7] is -92.9% (active); in assay [8], -89.3% (active).
Regarding `N=C(N)c1ccc(-c2ccc(/C=C/c3ccccc3)s2)cc1`, the growth in assay [1] is 37.8%; in assay [2] it was 93.9%; in assay [3] it was -34.9% (active); in assay [4], -67.1% (active); in assay [5] it was -74.2% (active); in assay [6], -79% (active). The growth in assay [7] is -63.7% (active); in assay [8], -47.1% (active).
As for `CC(C)CCC[C@@H](C)[C@H]1CCC2C3=CCC4C(=O)C=CC(=O)C4C3CC[C@@]21C` (stereo not given in full), the growth in assay [1] was -18.9% (active); in assay [2], -1.63% (active); in assay [3], 5.05% (active); in assay [4] it was -10.1% (active); in assay [5] it was 8.65% (active); in assay [6], -75.5% (active). Besides, the growth is 12.4% in assay [7] and 7.56% (active) in assay [8].
For the compound `CCCCCCCC/C=C/CCCCCCCC1=NCC[N+]1(CCO)CCO`, the growth is 90.5% in assay [1]; 98.7% in assay [2]; 65.1% in assay [3]; 71.4% in assay [4]; 66.5% in assay [5]; 59.8% in assay [6]. The growth in assay [7] was 72%; in assay [8], 40.4%.
On to `N=C(N)c1ccc(-c2ccc(-c3ccc(Cl)cc3Cl)o2)cc1`, for which the growth in assay [1] was 57.6%; in assay [2], 94.7%; in assay [3], -63.6% (active); in assay [4] it was -67.3% (active); in assay [5], -73.7% (active); in assay [6], -68.8% (active). The growth in assay [7] is -93.2% (active); in assay [8] it was -77.7% (active).
Consider `COc1ccc(-c2nc3ccccn3c2/C=C/C(=O)c2cc(OC)c(OC)c(OC)c2)cc1`, for which the growth was 26.6% in assay [1]; 61.7% in assay [2]; 38.6% in assay [3]; 49.7% in assay [4]; 18.8% in assay [5]; 11.6% in assay [6]. Further, the growth in assay [7] was 61.1%; in assay [8] it was 46.3%.
Consider `Nc1c(-c2nc3ccc(Br)cc3c(=O)[nH]2)nnn1-c1ccccc1`, for which the growth in assay [1] was 78.3%; in assay [2], 63.1%; in assay [3], 72.2%; in assay [4], 88.1%; in assay [5], 78.7%; in assay [6], 48.2%. Also, the growth was 80.6% in assay [7] and 61.6% in assay [8].
On to `CC(C)OCCCNCC(=O)Nc1ccc(S(=O)(=O)c2ccc(NC(=O)CNCCCOC(C)C)cc2)cc1`, for which the growth is 103% in assay [1]; 102% in assay [2]; 101% in assay [3]; 87.6% in assay [4]; 85.8% in assay [5]; 81.3% in assay [6]. Besides, the growth in assay [7] is 73.8%; in assay [8], 99.8%.
For `CN(C)c1ccc(/C=N/NC(=O)COc2cc(=O)n(C)c3ccccc23)cc1`, the growth is 97.6% in assay [1]; 108% in assay [2]; 101% in assay [3]; 104% in assay [4]; 89.4% in assay [5]; 101% in assay [6]. Also, the growth is 116% in assay [7] and 109% in assay [8].
With `COc1ccc(/C=C2\C=C(c3ccccc3)N(CCc3ccccc3)C2=O)cc1OC`, the growth in assay [1] was 8% (active); in assay [2] it was 80.1%; in assay [3], 36%; in assay [4], 56%; in assay [5], 34.4%; in assay [6], 32.8%. The figures for the growth in assay [7] and in assay [8] were 73.3% and 64%, respectively.
As to `Clc1ccc(-c2nnc(-c3ccco3)o2)cc1`, the growth in assay [1] is 99.2%; in assay [2] it was 101%; in assay [3] it was 89.7%; in assay [4], 99.5%; in assay [5], 95.2%; in assay [6], 87.3%. The growth in assay [7] is 94.4%; in assay [8], 106%.
Regarding `CN(CCC(=O)/C(=C\c1ccccc1)c1ccc(Cl)cc1)Cc1ccccc1`, the growth is 15.3% in assay [1]; 12.7% in assay [2]; 1.24% (active) in assay [3]; 4.45% (active) in assay [4]; 28.3% in assay [5]; 2.49% (active) in assay [6]. Moreover, the values for the growth in assay [7] and in assay [8] were 105% and 67.1%, respectively.
Regarding `COc1cc2c(cc1OC)-c1ccc3cc4c(cc3c1N(CCN(C)C)C2)OCO4`, the growth in assay [1] was -12.3% (active); in assay [2], -2.52% (active); in assay [3], 40%; in assay [4] it was 9.79% (active); in assay [5] it was 4.64% (active); in assay [6], -85.8% (active). The growth in assay [7] was 26.7%; in assay [8], 17.1%.
For the compound `Cc1cc(=O)[nH]c(N/N=C/c2cc(Br)ccc2O)n1`, the growth is 25% in assay [1]; 17.2% in assay [2]; 47.3% in assay [3]; 40.3% in assay [4]; 1.32% (active) in assay [5]; 5.04% (active) in assay [6]. Moreover, the growth was 32.5% in assay [7] and 34.6% in assay [8].
